Drawing on PubChem BioAssay AID687001 (Broad Institute, 2013), this text covers outcome for 39 molecules.

Measured potencies and affinities stand elsewhere. The source made the active and inactive calls.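 How the source made its calls: active means signal-lowering compounds whose fitted half-maximal concentration is at or below twice the top tested dose in every run; inconclusive means runs disagree, flat 30 to 70% inhibition, or poor curve fit; inactive means the rest.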

Sequence of Protein S100-A4 (Homo sapiens) (P26447 whole entry, looked up): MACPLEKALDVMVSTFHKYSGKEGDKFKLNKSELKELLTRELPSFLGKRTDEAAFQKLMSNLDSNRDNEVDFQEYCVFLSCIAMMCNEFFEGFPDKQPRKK

The assay addresses Protein S100-A4 (Homo sapiens) (UniProt P26447). The assay can be described thus: S100A4-myosin IIA binding inhibitor potency, dose response, biochemical, fluorescence polarization, cherry-picked hits (AID 687001). The following applies: FP, S100A4/TAMRA-myosin IIA peptide binding; series mostly up to 11 µM. Background: In fluorescence polarisation assays a small probe gives low polarisation when free and higher when bound to something large.
Regarding `CO[C@H]1CN(C)C(=O)c2ccc(NC(=O)c3ccccc3F)cc2OC[C@H](C)NC[C@@H]1C`, the call was inactive.
In the case of `Cc1cc(C)c(NC(=O)CS(=O)CC(=O)NCCN2CCCCCC2)c(C)c1` (centres undefined) it was “inactive”; in that of `CC(C)NC(=O)Nc1ccc2c(c1)C(=O)N([C@H](C)CO)C[C@@H](C)[C@H](CN(C)S(=O)(=O)c1ccccc1)OCCCC[C@@H](C)O2`, “inactive”.
In the case of `CC(C)(C)C1CCSC2=NCCC[C@]2(c2ccccc2)C1` (some centres undefined) it was “inactive”.
For `COc1ccc(CN(C)C[C@@H]2Oc3ccc(NS(=O)(=O)c4ccccc4)cc3CC(=O)N([C@H](C)CO)C[C@H]2C)cc1` the value was “inactive”; for `O=C1C2C3C=CC(C2C(=O)N1CCO)C1C(=O)N(CCO)C(=O)C31` (centres undefined), “inactive”.
Take `CCN(CC)c1ccc(S(=O)(=O)N2CCOCC2)cc1NC(=O)COC(=O)/C=C/c1ccccc1`: the call was inactive.
In the case of `COc1cc(S(=O)(=O)Nc2ccc(C)cc2)ccc1N=Cc1c(C)c(C#N)c(=O)n(C)c1O` it was “inactive”.
For `COc1ccc(-n2ncc3c2CC(C)(C)CC3NC(=O)CCc2c(C)nn(C)c2C)cc1` (centres undefined) the value was “inactive”; for `Cc1ccc(-c2csc(NC3OC(=O)c4ccccc43)n2)cc1` (centres undefined), “inactive”; for `CC1=CC(C)(C)NC(=S)N1C(C)c1ccccc1` (centres undefined), “inactive”.
For `COc1ccc(C(CNC(=O)C(=O)Nc2ccc3c(c2)OCCO3)N2CCN(C)CC2)cc1` (centres undefined) the value was “inactive”.
As to `Cc1noc(C)c1S(=O)(=O)N(C)C[C@@H]1Oc2ccc(NC(=O)C3CC3)cc2CC(=O)N([C@@H](C)CO)C[C@H]1C`, the call was inactive.
For `Cc1ccc(CCNC(=O)c2ccc(CS(=O)(=O)c3ccccc3C)o2)cc1` the value was “inactive”; for `CCCN1CCN(CCCNC(=O)C(CC)n2nc(C)c3sc4ccccc4c3c2=O)CC1` (centres undefined), “inactive”; for `CCCNC(=O)N1CC[C@@H]2[C@@H](CO)N(C)c3ccc(-c4ccc(F)cc4)cc3[C@@H]21`, “inactive”.
In the case of `O=C(NCCc1ccncc1)Nc1ccc(F)cc1`, the call was inactive.
For `COc1ccc(NC(=O)Nc2ccc3c(c2)C(=O)N([C@H](C)CO)C[C@H](C)[C@H](CN(C)Cc2ccc(C(F)(F)F)cc2)OCCCC[C@H](C)O3)cc1` the value was “inactive”; for `Cc1ccccc1S(=O)(=O)NCC[C@H]1CC[C@H](NC(=O)C2CCC2)[C@H](CO)O1`, “inactive”; for `Cc1ccc(N(C)S(=O)(=O)c2ccc3[nH]cc(C(=O)NCCCN4CCOCC4)c(=O)c3c2)cc1C`, “inactive”.
In the case of `Cc1cccc(S(=O)(=O)N2CC[C@@H]3[C@H](CO)Nc4ccc(C#Cc5ccc(F)cc5)cc4[C@@H]32)c1` it was “inactive”; in that of `COc1ccc(C=O)cc1COc1ccc2c(c1)OCO2`, “inactive”.
Regarding `Cc1cc(Nc2cccc(F)c2)cc(=O)n1-c1cccc(F)c1`, the result was inactive.
For `CCCCn1c(N)c(N(CC(C)C)C(=O)COc2cc(C)ccc2Cl)c(=O)[nH]c1=O` the value was “inactive”.
In the case of `Cc1ccc(N(C)S(=O)(=O)c2cccc(C(=O)NCCCN3CCCC3=O)c2)cc1` it was “inactive”; in that of `COc1ccc(OC)c(NC(=O)CSc2nnc(CNC(=O)c3cc(OC)c(OC)c(OC)c3)o2)c1`, “inactive”.
`O=C(CCc1ccccc1)Nc1sc2c(c1C(=O)O)CCCC2`: the call was inactive.
For `COc1cccc(NC(=O)CC2Oc3ccccc3NC2=O)c1` (centres undefined), the call was inactive.
In the case of `C[C@H]1CCCCO[C@H](CN(C)S(=O)(=O)c2ccc(F)cc2)[C@@H](C)CN([C@@H](C)CO)C(=O)c2cc(NS(=O)(=O)c3ccccc3)ccc2O1` it was “inactive”; in that of `Cc1ccc(S(=O)(=O)N[C@H]2C=C[C@@H](CC(=O)NC3CCCCC3)O[C@@H]2CO)cc1`, “inactive”; in that of `CCc1nn2c(=O)cc(COc3ccc(NC(=O)c4ccco4)cc3)nc2s1`, “inactive”.
`O=C(c1cnn(C(=O)c2ccco2)c1)c1cc(Cl)cc(Cl)c1O`: the molecule was classed as inactive.
In the case of `COc1ccc(C2=NN(CCC(=O)NC3CCC(C)CC3)C(=O)CC2)cc1` (centres undefined) it was “inactive”.
In the case of `Cc1nc2ccccc2nc1CC(O)(c1ccccc1)c1ccccc1` it was “inactive”.
For `CS(=O)(=O)N(CCc1ccccc1)CC(=O)N1CCCCCC1` the value was “inactive”; for `Cc1onc(-c2ccccc2Cl)c1C(=O)N1CCCC1`, “inactive”; for `O=C(C[C@@H]1CC[C@@H](NC(=O)CC2CC2)[C@H](CO)O1)NCc1ccc(Cl)cc1`, “inactive”.
Regarding `CCCN1[C@H](CO)[C@H](c2ccc(C3=CCCCC3)cc2)[C@@H]1CNS(C)(=O)=O`, the outcome was inactive.
In the case of `COc1ccc(-c2sc3ccccc3c2-c2ccc(OCCN(C)C)cc2)cc1` it was “inactive”.
